The values below come from PubChem BioAssay (NCI).

Among the test systems are NCI-H23 lung; NCI-H226 lung; NCI-H322M lung; HOP-62 NSCLC; NCI-H460 lung; HOP-92 NSCLC; NCI-H522 lung; A549/ATCC NSCLC; 786-0 renal; COLO 205 colon; DU-145 prostate; K-562 leukemia; MALME-3M melanoma; MDA-MB-231 breast; RXF 393 renal; SF-268 CNS; SF-295 CNS; SF-539 CNS; UACC-257 melanoma; M14 melanoma.
What all share (assay): NCI-60 one-dose screen, 48 h (100 = growth as untreated, 0 = no growth, -100 = all killed)
Common to all, as to settings: 10 µM unless noted

The panel holds about 83,000 compounds, 20% with a hit somewhere; the sample as a whole holds those more often.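 How to read the values: 0–100, growth inhibition (40 = 60% inhibited); 0, no net growth; -100 to 0, cell death (-40 = 40% of starting cells died; -100 = all dead).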 Unmarked numbers belong to inactive results. The source made the active and inactive calls. Rule for the calls: active = growth percent below 10; inactive = the rest.

Consider `CC(C)n1c2ccc(Br)cc2c2c3c(c4c5ccccc5ccc4c21)C(=O)NC3=O`, for which the growth with NCI-H23 lung is 93.7%; with NCI-H226 lung it was 95.5%; with NCI-H322M lung, 70.9%; in the assay on HOP-62 NSCLC, 94.6%; in the assay with NCI-H460 lung it was 89.9%; in the assay on HOP-92 NSCLC it was 117%. Also, the growth is 71.9% with NCI-H522 lung; 98.3% with A549/ATCC NSCLC; 101% in the assay on 786-0 renal; 101% in the assay on COLO 205 colon; 84.2% in the assay with DU-145 prostate; 76.4% with K-562 leukemia. The growth was 105% in the assay with MALME-3M melanoma; 110% with MDA-MB-231 breast; 98.5% with RXF 393 renal; 88.7% in the assay with SF-268 CNS; 101% in the assay with SF-295 CNS; 91.5% in the assay with SF-539 CNS. The growth in the assay with UACC-257 melanoma was 113%; with M14 melanoma, 92.7%.

Regarding `CC[C@H](Nc1nc(N)nc(C)c1C#N)c1nc2cccc(CN(C)c3ncc(C(=O)NO)cn3)c2c(=O)n1-c1ccccc1`, the growth is 11.6% with NCI-H23 lung; 24.3% in the assay on NCI-H226 lung; 5.95% (active) with NCI-H322M lung; 11.4% with HOP-62 NSCLC; 10.8% in the assay with NCI-H460 lung; -28.3% (active) in the assay with HOP-92 NSCLC. Besides, the growth in the assay on NCI-H522 lung was -45.2% (active); in the assay on A549/ATCC NSCLC, 27.4%; with 786-0 renal, 11.9%; in the assay with COLO 205 colon, -55.8% (active); with DU-145 prostate, 18.5%; in the assay with K-562 leukemia it was 8.69% (active). The growth was 8.44% (active) in the assay on MALME-3M melanoma; -12.6% (active) in the assay on MDA-MB-231 breast; -61% (active) in the assay with RXF 393 renal; 12.1% in the assay with SF-268 CNS; -8.31% (active) in the assay with SF-295 CNS; 8.35% (active) in the assay on SF-539 CNS. Also, the values for the growth in the assay with UACC-257 melanoma and in the assay on M14 melanoma were -20.8% (active) and 9.1% (active), respectively.

As to `CC/C(=C(\c1ccc(Cl)cc1)c1ccc(OCCN2CCCCC2)cc1)c1ccc(O)cc1`, the growth in the assay on NCI-H23 lung was 47.6%; with NCI-H226 lung it was 78.6%; in the assay with NCI-H322M lung it was 70.1%; with HOP-62 NSCLC, -9.16% (active); with NCI-H460 lung, -34.5% (active); with HOP-92 NSCLC, 49.9%. For the same molecule, the growth in the assay on NCI-H522 lung was 58.1%; in the assay with A549/ATCC NSCLC, 32.5%; with 786-0 renal it was -54.9% (active); in the assay with COLO 205 colon it was -73.5% (active); in the assay with DU-145 prostate it was 39.7%; in the assay on K-562 leukemia, -28.4% (active). Besides, the growth with MALME-3M melanoma was -38.1% (active); in the assay with MDA-MB-231 breast, 26.5%; in the assay with RXF 393 renal, -6.93% (active); in the assay with SF-268 CNS, 53%; with SF-295 CNS it was 54.6%; in the assay with SF-539 CNS, 50%. In addition, the growth is -22.1% (active) with UACC-257 melanoma and -55.5% (active) with M14 melanoma.

For `Cn1c2ccccc2c2c3c(c4c5cc(Br)ccc5n(C)c4c21)C(=O)N(O)C3=O`, the growth in the assay on NCI-H23 lung was 2.91% (active); with NCI-H226 lung, 14.8%; in the assay on NCI-H322M lung, 31.8%; in the assay with HOP-62 NSCLC, 0.364% (active); in the assay with NCI-H460 lung, 4.42% (active); with HOP-92 NSCLC it was 40.8%. For the same molecule, the growth in the assay on NCI-H522 lung was 25.4%; with A549/ATCC NSCLC it was 40.3%; in the assay with 786-0 renal, 14.6%; with COLO 205 colon, 23.2%; in the assay on DU-145 prostate, -50.7% (active); in the assay on K-562 leukemia it was 10.4%. For the same molecule, the growth was 42.4% with MALME-3M melanoma; -32% (active) in the assay on MDA-MB-231 breast; -24.8% (active) in the assay with RXF 393 renal; -0.663% (active) with SF-268 CNS; 25.9% in the assay with SF-295 CNS; -27.7% (active) in the assay on SF-539 CNS. Also, the results for the growth in the assay on UACC-257 melanoma and in the assay with M14 melanoma were 48.6% and -5.5% (active), respectively.

Take `COc1ccc(-c2nc(SCC(=O)Nc3nc4ccc(C)cc4s3)[nH]c(=O)c2C#N)cc1OC`: the growth with NCI-H23 lung was 103%; in the assay on NCI-H226 lung, 83.6%; in the assay on NCI-H322M lung, 101%; in the assay with HOP-62 NSCLC, 74.8%; in the assay with NCI-H460 lung, 100%; in the assay on HOP-92 NSCLC it was 102%. In addition, the growth in the assay on NCI-H522 lung was 105%; in the assay on A549/ATCC NSCLC, 105%; in the assay with 786-0 renal, 105%; in the assay on COLO 205 colon, 115%; in the assay with DU-145 prostate, 114%; with K-562 leukemia it was 94.4%. For the same molecule, the growth is 103% in the assay on MALME-3M melanoma; 97.9% in the assay with MDA-MB-231 breast; 113% with RXF 393 renal; 95.9% in the assay on SF-268 CNS; 96.4% in the assay on SF-295 CNS; 92.9% with SF-539 CNS. In addition, the values for the growth in the assay with UACC-257 melanoma and in the assay with M14 melanoma were 103% and 91.3%, respectively.

Turning to `O=C(Nc1cc(Cl)cc(Cl)c1)Oc1c(Cl)c(Cl)c(Cl)c(Cl)c1Cl`, the growth with NCI-H23 lung is 57%; in the assay on NCI-H226 lung, 72.5%; with NCI-H322M lung, 99.2%; in the assay with HOP-62 NSCLC, 94.4%; in the assay on NCI-H460 lung it was 72.6%; in the assay with HOP-92 NSCLC it was -18.7% (active). For the same molecule, the growth was 38.9% in the assay on NCI-H522 lung; 71.2% in the assay on A549/ATCC NSCLC; 81.1% with 786-0 renal; 80.7% in the assay with COLO 205 colon; 83.7% in the assay on DU-145 prostate; 41.4% with K-562 leukemia. For the same molecule, the growth in the assay on MALME-3M melanoma was 80.6%; with MDA-MB-231 breast, 77.8%; in the assay on RXF 393 renal it was 79.7%; with SF-268 CNS, 77.3%; in the assay with SF-295 CNS it was 59.8%; with SF-539 CNS, 76.8%. For the same molecule, the growth in the assay with UACC-257 melanoma is 83.7%; with M14 melanoma, 87.3%.

As to `O=C1O[C@@H](c2ccccc2Cl)[C@@H]2c3cc4c(cc3CCN12)OCO4`, the growth in the assay with NCI-H23 lung was 103%; in the assay with NCI-H226 lung it was 93.7%; with NCI-H322M lung, 89.3%; in the assay with HOP-62 NSCLC, 96.2%; in the assay with NCI-H460 lung, 101%; in the assay on HOP-92 NSCLC, 92.5%. Moreover, the growth with NCI-H522 lung was 81.9%; with A549/ATCC NSCLC, 86.3%; in the assay with 786-0 renal it was 97.9%; in the assay with COLO 205 colon, 110%; in the assay with DU-145 prostate, 105%; in the assay with K-562 leukemia, 87.5%. Further, the growth was 101% in the assay with MALME-3M melanoma; 97.2% in the assay with MDA-MB-231 breast; 111% in the assay on RXF 393 renal; 93.2% with SF-268 CNS; 102% with SF-295 CNS; 107% in the assay with SF-539 CNS. In addition, the values for the growth in the assay on UACC-257 melanoma and in the assay with M14 melanoma were 90.7% and 105%, respectively.

Turning to `Cc1cccc(N=Nc2cccc(C)c2)c1`, the growth in the assay on NCI-H23 lung is 92.5%; in the assay with NCI-H226 lung it was 100%; with NCI-H322M lung, 98.5%; with HOP-62 NSCLC, 104%; in the assay with NCI-H460 lung, 102%; in the assay on HOP-92 NSCLC, 85.9%. In addition, the growth was 97.4% in the assay on NCI-H522 lung; 104% in the assay with A549/ATCC NSCLC; 116% in the assay on 786-0 renal; 111% in the assay with COLO 205 colon; 112% in the assay on DU-145 prostate; 138% in the assay with K-562 leukemia. Further, the growth was 100% in the assay on MALME-3M melanoma; 86.4% in the assay with MDA-MB-231 breast; 115% with RXF 393 renal; 110% in the assay on SF-268 CNS; 97.9% in the assay on SF-295 CNS; 110% with SF-539 CNS. For the same molecule, the figures for the growth in the assay on UACC-257 melanoma and in the assay on M14 melanoma were 113% and 108%, respectively.
